Assay results reported in PubChem BioAssay (Tox21).
Inconclusive results are not listed. Active and inactive are the calls of the source. Unless noted, calls follow the shape of the full dose curve.

Columns and labels:
[1] = qHTS assay to identify small molecule agonists of the androgen receptor (AR) signaling pathway in the presence of an antagonist - cell viability counter screen (AID 1259379; active = well fitted curve in the direction sought with a large enough effect in the repeat runs; an effect the other way counts as inactive or inconclusive; also: nearly all actives have a fitted effect of over 25% in size; also: potency is read from the fitted curve at half-maximal effect)
Method in brief: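 Seed MDA-kb2 at 3,000 cells/well; incubate 5 hr, 37C, 0% CO2. Add nilutamide to 3.0uM final, then pin compounds at 15 concentrations. Incubate 16 hr. Add CellTiter-Fluor at 15 hr, read fluorescence after 1 hr.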

[2] = qHTS assay to identify small molecule agonists of the estrogen receptor beta (ER-beta) signaling pathway - cell viability counter screen (AID 1259380; active = well fitted curve in the direction sought with a large enough effect in the repeat runs; an effect the other way counts as inactive or inconclusive; also: nearly all actives have a fitted effect of over 30% in size; also: potency is read from the fitted curve at half-maximal effect)
Method in brief: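 CellTiter-Glo read, 30 min RT, same wells as bla assay; cells ER-beta-UAS-bla HEK293T; 16 hr compound, 37C; medium 2% charcoal-stripped FBS.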

[3] = target: Androgen receptor (Homo sapiens) (UniProt P10275); experiment: qHTS assay to identify small molecule agonists of the androgen receptor (AR) signaling pathway in the presence of an antagonist (AID 1259381); also: nearly all actives have a fitted effect of over 15% in size; also: potency is read from the fitted curve at half-maximal effect
Androgen receptor (Homo sapiens), sequence (P10275 whole entry, looked up): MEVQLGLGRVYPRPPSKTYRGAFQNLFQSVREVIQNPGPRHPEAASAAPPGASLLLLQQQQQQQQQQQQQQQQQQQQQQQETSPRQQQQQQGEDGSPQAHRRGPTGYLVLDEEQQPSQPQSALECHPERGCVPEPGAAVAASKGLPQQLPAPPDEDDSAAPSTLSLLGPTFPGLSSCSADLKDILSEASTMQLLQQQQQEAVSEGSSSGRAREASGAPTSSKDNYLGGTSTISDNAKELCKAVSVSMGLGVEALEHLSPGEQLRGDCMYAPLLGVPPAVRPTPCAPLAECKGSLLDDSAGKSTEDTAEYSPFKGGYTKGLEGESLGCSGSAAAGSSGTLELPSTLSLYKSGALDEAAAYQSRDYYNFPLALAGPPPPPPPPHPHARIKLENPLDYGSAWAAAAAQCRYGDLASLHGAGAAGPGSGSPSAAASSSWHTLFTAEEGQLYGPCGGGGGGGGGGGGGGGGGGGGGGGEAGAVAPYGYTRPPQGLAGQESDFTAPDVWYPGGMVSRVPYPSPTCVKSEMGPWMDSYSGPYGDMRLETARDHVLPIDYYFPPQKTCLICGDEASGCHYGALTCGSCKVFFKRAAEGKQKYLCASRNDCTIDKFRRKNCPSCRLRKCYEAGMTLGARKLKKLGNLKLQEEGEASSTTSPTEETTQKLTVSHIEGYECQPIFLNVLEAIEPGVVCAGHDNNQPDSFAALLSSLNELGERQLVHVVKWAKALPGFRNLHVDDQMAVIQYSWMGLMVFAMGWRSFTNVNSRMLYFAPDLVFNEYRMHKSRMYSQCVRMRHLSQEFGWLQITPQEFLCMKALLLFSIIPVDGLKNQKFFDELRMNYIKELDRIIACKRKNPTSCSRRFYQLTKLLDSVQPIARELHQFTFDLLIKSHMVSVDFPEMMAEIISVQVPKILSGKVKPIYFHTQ
Method in brief: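 Test compounds at 15 concentrations were incubated for 16hr with MDA-kb2 reporter cells in presence of 3.0uM nilutamide (final). Signal: ONE-Glo luciferase luminescence.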

[4] = qHTS assay to identify small molecule antagonists of the estrogen receptor beta (ER-beta) signaling pathway - cell viability counter screen (AID 1259382; active = well fitted curve in the direction sought with a large enough effect in the repeat runs; an effect the other way counts as inactive or inconclusive; also: nearly all actives have a fitted effect of over 55% in size; also: potency is read from the fitted curve at half-maximal effect)
Method in brief: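 In this multiplexed counter screen, cells were seeded at 2,000 per well in medium with 2% charcoal-stripped FBS and incubated 6 hr before compound and 1nM final E2 were added. Sixteen hours later, ATP-based luminescence reported viability.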

[5] = target: Estrogen receptor (Homo sapiens) (UniProt P03372); experiment: qHTS assay to identify small molecule agonists of the estrogen receptor alpha (ER-alpha) signaling pathway in the presence of an antagonist (AID 1259383); also: top concentration of the series differs between compounds; nearly all actives have a fitted effect of over 15% in size
Estrogen receptor (Homo sapiens), sequence (P03372 whole entry, looked up): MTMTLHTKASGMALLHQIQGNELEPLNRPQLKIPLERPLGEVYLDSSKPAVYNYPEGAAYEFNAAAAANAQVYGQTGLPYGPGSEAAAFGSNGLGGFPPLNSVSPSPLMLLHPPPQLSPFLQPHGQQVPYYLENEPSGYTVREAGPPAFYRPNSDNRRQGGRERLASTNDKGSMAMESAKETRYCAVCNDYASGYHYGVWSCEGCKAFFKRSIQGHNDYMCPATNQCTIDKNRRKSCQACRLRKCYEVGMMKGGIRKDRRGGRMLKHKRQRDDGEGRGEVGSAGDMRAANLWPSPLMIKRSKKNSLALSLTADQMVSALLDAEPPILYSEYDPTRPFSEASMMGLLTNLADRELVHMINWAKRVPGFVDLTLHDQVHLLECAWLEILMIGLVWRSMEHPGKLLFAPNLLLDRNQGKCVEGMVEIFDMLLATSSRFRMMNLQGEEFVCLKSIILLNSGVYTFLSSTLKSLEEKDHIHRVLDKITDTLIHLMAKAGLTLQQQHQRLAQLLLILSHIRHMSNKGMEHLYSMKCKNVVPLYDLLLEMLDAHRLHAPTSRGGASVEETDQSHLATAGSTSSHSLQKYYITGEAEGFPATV
Method in brief: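 Stably transfected VM7Luc4E2 reporter cells, kept 5 days in charcoal-stripped serum, received ICI-182,780 at 10.0nM final before compound addition. Following 22hr incubation at 37C and 5% CO2, luciferase signal was read by luminescence.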

[6] = qHTS assay to identify small molecule agonists or antagonists of the thyroid stimulating hormone receptor (TSHR) signaling pathway - wild type cell line counter screen (AID 1259384)
Method in brief: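 Wild-type HEK293 cells were plated 18 h at 37 C/5% CO2, pin-dosed with compound plus Ro20-1724 medium, held 30 min at room temperature, then given cAMP-d2 and anti-cAMP-cryptate; fluorescence was read after 1 h. Fifteen concentrations, triplicate.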

[7] = target: Thyrotropin receptor (Homo sapiens) (UniProt P16473); experiment: qHTS assay to identify small molecule antagonists of the thyroid stimulating hormone receptor (TSHR) signaling pathway (AID 1259385); also: nearly all actives have a fitted effect of over 20% in size
Thyrotropin receptor (Homo sapiens), sequence (P16473 whole entry, looked up): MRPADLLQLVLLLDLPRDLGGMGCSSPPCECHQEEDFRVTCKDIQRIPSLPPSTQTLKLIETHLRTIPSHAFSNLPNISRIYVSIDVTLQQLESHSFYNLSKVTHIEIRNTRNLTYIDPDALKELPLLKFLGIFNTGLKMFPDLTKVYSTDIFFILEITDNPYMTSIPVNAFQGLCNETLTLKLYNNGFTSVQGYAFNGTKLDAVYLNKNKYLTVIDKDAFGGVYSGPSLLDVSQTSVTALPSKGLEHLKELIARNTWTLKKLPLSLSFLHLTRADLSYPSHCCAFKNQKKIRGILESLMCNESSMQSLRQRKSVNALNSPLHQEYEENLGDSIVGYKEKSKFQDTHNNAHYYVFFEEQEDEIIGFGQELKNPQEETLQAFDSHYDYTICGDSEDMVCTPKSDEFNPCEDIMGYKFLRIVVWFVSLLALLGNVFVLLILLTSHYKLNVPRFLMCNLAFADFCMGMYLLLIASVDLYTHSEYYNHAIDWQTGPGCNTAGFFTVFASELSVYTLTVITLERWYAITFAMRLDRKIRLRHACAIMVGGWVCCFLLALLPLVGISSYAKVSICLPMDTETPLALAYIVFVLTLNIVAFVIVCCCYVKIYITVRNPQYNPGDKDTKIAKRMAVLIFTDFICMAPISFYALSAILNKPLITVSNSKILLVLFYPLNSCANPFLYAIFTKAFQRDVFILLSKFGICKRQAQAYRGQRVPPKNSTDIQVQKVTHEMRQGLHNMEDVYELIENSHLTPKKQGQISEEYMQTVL
Method in brief: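 TSHR-HEK293 cells were plated and held 18 h at 37C/5% CO2, then given compound plus Ro20-1724 and stimulated with TSH at 1.5 ng/mL final. After 30 min at room temperature, cAMP was detected with cAMP-d2/anti-cAMP-cryptate (1 h) by fluorescence.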

[8] = qHTS assay to identify small molecule agonists of the estrogen receptor alpha (ER-alpha) signaling pathway in the presence of an antagonist - cell viability counter screen (AID 1259386; active = well fitted curve in the direction sought with a large enough effect in the repeat runs; an effect the other way counts as inactive or inconclusive;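 also: cells exposed to compounds for 22 h at 37 °C before the viability read; nearly all actives have a fitted effect of over 30% in size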; also: potency is read from the fitted curve at half-maximal effect)
Method in brief: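 Viability counter screen using VM7Luc4E2 (full-length ER-alpha, four ERE-luciferase). The cells were treated with compounds alongside ICI-182,780 10.0nM for 22hr, and live-cell protease fluorescence was quantified with CellTiter-Fluor.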

[9] = target: Progesterone receptor (Homo sapiens) (UniProt P06401); experiment: qHTS assay to identify small molecule agonists of the progesterone receptor (PR) signaling pathway (AID 1346784); also: nearly all actives have a fitted effect of over 30% in size
Progesterone receptor (Homo sapiens), sequence (P06401 whole entry, looked up): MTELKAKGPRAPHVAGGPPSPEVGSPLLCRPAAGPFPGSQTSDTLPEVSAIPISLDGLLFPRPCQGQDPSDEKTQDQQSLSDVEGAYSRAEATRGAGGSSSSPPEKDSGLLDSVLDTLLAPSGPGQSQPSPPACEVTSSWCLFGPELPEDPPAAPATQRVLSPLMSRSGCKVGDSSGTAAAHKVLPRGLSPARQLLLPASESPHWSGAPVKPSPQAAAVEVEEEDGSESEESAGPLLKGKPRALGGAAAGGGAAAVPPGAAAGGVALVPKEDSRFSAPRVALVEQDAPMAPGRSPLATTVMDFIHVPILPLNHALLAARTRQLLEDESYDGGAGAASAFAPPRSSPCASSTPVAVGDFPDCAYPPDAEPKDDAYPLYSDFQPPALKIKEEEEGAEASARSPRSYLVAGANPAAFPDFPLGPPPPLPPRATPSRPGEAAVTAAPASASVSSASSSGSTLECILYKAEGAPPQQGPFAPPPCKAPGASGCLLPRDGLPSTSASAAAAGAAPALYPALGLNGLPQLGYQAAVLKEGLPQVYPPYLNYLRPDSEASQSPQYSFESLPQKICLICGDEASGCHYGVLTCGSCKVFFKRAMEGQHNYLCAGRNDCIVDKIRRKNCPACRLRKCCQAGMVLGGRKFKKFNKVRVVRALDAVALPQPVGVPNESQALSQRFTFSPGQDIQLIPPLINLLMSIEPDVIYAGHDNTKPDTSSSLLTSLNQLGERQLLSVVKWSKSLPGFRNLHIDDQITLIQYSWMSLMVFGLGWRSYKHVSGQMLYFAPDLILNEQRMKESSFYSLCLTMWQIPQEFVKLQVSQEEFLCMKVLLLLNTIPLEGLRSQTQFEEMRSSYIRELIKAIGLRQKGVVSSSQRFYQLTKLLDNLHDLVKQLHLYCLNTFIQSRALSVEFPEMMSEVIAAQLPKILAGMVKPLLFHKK
Method in brief: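 Agonist qHTS: compounds pinned onto 3,000 PR-UAS-bla HEK 293T cells per well in charcoal-stripped serum medium, 16hr at 37C, then beta-lactamase activity measured by LiveBLAzer FRET fluorescence after 2 hours at room temperature.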

[10] = target: Progesterone receptor (Homo sapiens) (UniProt P06401); experiment: qHTS assay to identify small molecule antagonists of the progesterone receptor (PR) signaling pathway (AID 1346795; active = well fitted inhibition curve with a large enough effect in the signal ratio in the repeat runs, not every such curve was filed as active; the % refers to the signal ratio; also: potency is read from the fitted curve at half-maximal effect)
Method in brief: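 Antagonist mode with agonist R5020 at 1 nM final and 16 hr incubation at 37C. Reporter was beta-lactamase driven by UAS in HEK293T (PR-UAS-bla), 2% charcoal-stripped serum; signal from LiveBLAzer FRET substrate, 2 hr at room temperature.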

Measured: Potency

O=C(c1ccccc1)c1ccc(Cl)cc1
inactive: all assays above

CSc1nnc(C(C)(C)C)c(=O)[nH]1
not listed: [6] | [7] | [8]
inactive: all other assays above

CCC(O)CO (centres undefined)
inactive: all assays above

CN(C[C@@H](CC[N+]12CCC(C3CCCCC3)(CC1)CC2)c1ccc(Cl)c(Cl)c1)C(=O)c1cc(C(F)(F)F)cc(C(F)(F)F)c1
inactive: [3] | [5] | [7]
active: [1] 68.6 µM | [2] 30.6 µM | [4] 17.2 µM

COCCC(=O)OC
not listed: [7] | [10]
inactive: all other assays above

CN1CC[C@H](c2c(O)cc(O)c3c(=O)cc(-c4ccccc4Cl)oc23)[C@H](O)C1
inactive: [1] | [2] | [3] | [4]

C=CC(=O)OCC(Br)CBr (centres undefined)
not listed: [6]
inactive: all other assays above

C/C(=N\[Si](C)(C)C)O[Si](C)(C)C
not listed: [6] | [7]
inactive: all other assays above

CC(=O)[C@]1(O)Cc2c(O)c3c(c(O)c2[C@@H](O[C@H]2C[C@H](N)[C@H](O)[C@H](C)O2)C1)C(=O)c1ccccc1C3=O
inactive: [3] | [4] | [5]
active: [1] 9.44 µM | [2] 2.66 µM | [8] 18.8 µM

CCCCCCCCSCc1cc(C)c(O)c(CSCCCCCCCC)c1
not listed: [10]
inactive: all other assays above

C=CC(C)(C)O
not listed: [6] | [7] | [8]
inactive: all other assays above

Cc1c[nH]c(=O)[nH]c1=O
inactive: all assays above

CCC1(C)C(=O)N(Cl)C(=O)N1Cl (centres undefined)
inactive: all assays above

CC(C)C(=O)C(C)C
not listed: [6] | [10]
inactive: all other assays above

Cc1ccc(N=Nc2c(O)ccc3ccccc23)c(C)c1
active: [1] 13.3 µM | [3] 0.335 µM
not listed: [8] | [10]
inactive: all other assays above

O=[N+]([O-])c1ccc(CO)cc1
not listed: [6] | [7] | [8]
inactive: all other assays above

O=c1cc[nH]cc1
not listed: [8]
inactive: all other assays above

Nc1ccc(N)c([N+](=O)[O-])c1
active: [1] 54.5 µM

CC1=CC[C@@H](C(C)(C)O)CC1
not listed: [10]
inactive: all other assays above

CCOC(=O)OC(=O)OCC
inactive: all assays above

C=C1CC[C@H]2O[C@]2(C)CC[C@@H]2[C@@H]1CC2(C)C
inactive: all assays above

CCCCCCCCc1ccc(Nc2ccc(CCCCCCCC)cc2)cc1
not listed: [7]
inactive: all other assays above

N#Cc1ccc(C/C(=N/NC(=O)Nc2ccc(OC(F)(F)F)cc2)c2cccc(C(F)(F)F)c2)cc1
active: [10] 27.3 µM
inactive: all other assays above

O=C1c2ccccc2C(=O)c2c(Cl)cccc21
active: [2] 32.4 µM
not listed: [6]
inactive: all other assays above
